NLRP3 yeast inh: blocks the NALP3 inflammasome reconstituted in yeast; inhibition, % at 10 µM; Yeast reconstituted NLRP3/ASC/caspase-1, beta-gal luminescence, 24 h; 330,000 compounds, 0.39% hits; AID 2825;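 active means inhibition of 50% or more; inactive means inhibition below 50%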
tim10-1 inh: growth inhibitors of tim10-1 mutant yeast; S. cerevisiae tim10-1 ts strain growth, BacTiter-Glo, 24 h; inhibition, % at 20 µM; 330,000 compounds, 2.2% hits; AID 463190;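 active means inhibition of at least 40%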;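 further: mutant grown at 25 °C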
PfHsp90 set2: growth inhibition of yeast expressing Plasmodium Hsp90 | S. cerevisiae expressing PfHsp90, BacTiter-Glo ATP, 48 h; yeast lacking PDR1 and PDR3 efflux regulators | inhibition, % at 9.4 µM | 310,000 compounds, 0.32% hits | AID 504621;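 active means every replicate shows inhibition above about 80%, whatever the replicate mean, limit read from the data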
TIM10 inh: growth inhibitors of TIM10 yeast strain; S. cerevisiae TIM10 strain growth, BacTiter-Glo luminescence, 24 h; inhibition, % at 10 µM; AID 463195; 330,000 compounds, 1.4% hits;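 active means inhibition of 40% or more at the single tested concentration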;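 further: wild-type TIM10 isogenic control strain grown at permissive 25 °C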
tim23-1 inh: growth inhibitors of tim23-1 mutant yeast | S. cerevisiae tim23-1 growth, BacTiter-Glo luminescence, 24 h | inhibition, % at 20 µM | 330,000 compounds, 1.3% hits;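 active means growth inhibition of the mutant yeast at or above 50%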;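 further: temperature-sensitive mutant grown at 25 °C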
NALP3 confirm: NALP3 inhibition confirmation in yeast | yeast expressing human NALP3, luminescence | 1,300 compounds, 81% hits | shares compounds with NLRP3 yeast inh | inhibition, % at 10 µM | AID 435006; in the data active means inhibition above about 48%
Casp1-ASC yeast: counter-screen for NALP3 inhibitors: yeast caspase-1-ASC; shares compounds with NLRP3 yeast inh; yeast expressing Caspase-1-ASC, luminescence counter screen; inhibition, % at 10 µM; 1,000 compounds, 66% hits
NALP3 yeast rt: yeast NALP3 inhibition, confirmed on retest; shares compounds with NLRP3 yeast inh; yeast expressing human NALP3, luminescence read-out; inhibition, % at 10 µM; 1,000 compounds, 53% hits; AID 488794
tim10-1 conf: confirmation of tim10-1 mutant yeast growth inhibitors; shares compounds with tim10-1 inh; AID 463213; S. cerevisiae tim10-1 ts strain growth, BacTiter-Glo, 24 h; inhibition, % at 20 µM; 7,400 compounds, 56% hits;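 active means inhibition of yeast growth at or above a set limit in either of two repeat tests at 20 µM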;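 further: tim10-1 mutant grown at permissive 25 °C to find synthetic lethal compounds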
TIM10 conf: TIM10 yeast growth inhibition, confirmed. shares compounds with TIM10 inh. S. cerevisiae tim10 strain growth, BacTiter-Glo luminescence, 24 h. inhibition, % at 10 µM. 4,600 compounds, 63% hits. AID 463215;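 active means inhibition of yeast growth at or above a set limit in either of two replicates at 10 µM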; further: this counterscreen used the strain with wild-type TIM10
tim23-1 conf: confirmation of tim23-1 mutant yeast growth inhibitors | shares compounds with tim23-1 inh | S. cerevisiae tim23-1 growth, BacTiter-Glo luminescence, 24 h | inhibition, % at 20 µM | 4,400 compounds, 83% hits | AID 463218;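 active means inhibition above about 39% in either of two replicate wells at 20 µM, limit read from the data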;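 further: temperature-sensitive tim23-1 mutant grown at 25 °C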
Large screens that a line does not name were inactive (follow-up assays come after a bar, where shown). Hits are enriched below; roughly 3.7% of the tested compounds scored in any of these assays. Unless noted, no stated cut-off is given here; in the data, active means inhibition above about 50%; inactive means the rest.

Cn1c(CN2CCN(c3ccc(Cl)cc3)CC2)nc2ccccc21	none (no result: PfHsp90 set2)
Cc1cccc(OCc2nnc(SCC(=O)N3c4ccccc4CCc4ccccc43)o2)c1	none
Cc1ccc(S(=O)(=O)NN=C2CC3CCC2(C)C3(C)C)cc1 (stereo not given)	none (no result: NLRP3 yeast inh, tim10-1 inh, TIM10 inh, tim23-1 inh)
CN1CCN(C(=O)c2cc(COc3c(F)cccc3F)on2)CC1c1ccccc1 (stereo not given)	NLRP3 yeast inh 84, tim10-1 inh 42, PfHsp90 set2 110, TIM10 inh 52, tim23-1 inh 63 | NALP3 confirm 88 | Casp1-ASC yeast 85 | NALP3 yeast rt 84 | tim10-1 conf inactive | TIM10 conf 53 | tim23-1 conf 50
O=C(Nc1cccc(Cl)c1)c1cc(N=Nc2ccc([N+](=O)[O-])cc2Cl)ccc1O	NLRP3 yeast inh 56.5, tim10-1 inh 70.5, tim23-1 inh 71.2 | NALP3 confirm 86.2 | Casp1-ASC yeast inactive | NALP3 yeast rt 55.9 | tim10-1 conf 59.7 | tim23-1 conf 77.5
Nc1cccc2cccc([N+](=O)[O-])c12	none (no result: NLRP3 yeast inh, tim10-1 inh, TIM10 inh, tim23-1 inh)
Cc1ccc2c(c1)C(=O)N1[C@H]3c4ccccc4OC[C@@H]3[C@H](c3ccccc3)[C@]1(C)C(=O)N2	NLRP3 yeast inh 70.1, PfHsp90 set2 105.2, tim23-1 inh 57.5 | NALP3 confirm 83.1 | Casp1-ASC yeast 84.2 | NALP3 yeast rt 72.7 | tim23-1 conf 60.2
CN(C(=O)C1CCC(CNS(=O)(=O)c2cccc3cccnc23)CC1)C1CCCCC1 (stereo not given)	none
O=C1c2sc3nc4ccccc4n3c2C(=O)N1c1ccccc1Cl	NLRP3 yeast inh 52, TIM10 inh 60, tim23-1 inh 56 | NALP3 confirm 52 | Casp1-ASC yeast inactive | NALP3 yeast rt inactive | TIM10 conf 59 | tim23-1 conf inactive
COc1ccc(N=C(C)C2=C(O)c3ccccc3C2=O)cc1	NLRP3 yeast inh 50, TIM10 inh 62, tim23-1 inh 58 | NALP3 confirm inactive | Casp1-ASC yeast 57 | NALP3 yeast rt inactive | TIM10 conf inactive | tim23-1 conf 68
O=C(CSc1nnc(-c2ccccc2)n1-c1ccccc1)c1ccc[nH]1	none
COC(=O)c1ccc(C)c(NC(=O)c2ccc(Cn3cc([N+](=O)[O-])cn3)o2)c1	none
Cc1[nH]c2ccccc2c1C(=O)/C=C/c1ccccc1	NLRP3 yeast inh 63.3, tim23-1 inh 63.9 | NALP3 confirm 52.4 | Casp1-ASC yeast 79.8 | NALP3 yeast rt 75.0 | tim23-1 conf 55.6
CC(C)(C)OC(=O)N1CCC(NC(=O)c2ncn(Cc3ccccc3)c2C(=O)NC2CCN(C(=O)OC(C)(C)C)CC2)CC1	none
COc1ccc2nc3oc(C(=O)N4CCN(c5ccccc5F)CC4)cc3cc2c1	none
CN(CC(=O)Nc1cccc(F)c1)C(=O)CN1C(=O)C2CCCCC2C1=O (stereo not given)	none
C[C@@]12C(=O)Nc3ccc(Br)cc3C(=O)N1[C@H]1c3ccccc3OC[C@@H]1[C@@H]2c1ccccc1	NLRP3 yeast inh 87.5, PfHsp90 set2 105.1, tim23-1 inh 61.5 | NALP3 confirm 89.4 | Casp1-ASC yeast 89.8 | NALP3 yeast rt 74.2 | tim23-1 conf 57.5
Cc1cc(C(=O)Nc2ccc(Br)cn2)sc1C	NLRP3 yeast inh 59, tim23-1 inh 64 | NALP3 confirm 61 | Casp1-ASC yeast 57 | NALP3 yeast rt 56 | tim23-1 conf 68
O=C(N/N=C/c1ccccc1)c1c(O)c2ccccc2[nH]c1=O	NLRP3 yeast inh 55, tim23-1 inh 73 | NALP3 confirm 65 | tim23-1 conf inactive
COc1ccc(OC)c(C(C[N+](=O)[O-])c2c(C)cc3ccccn23)c1 (stereo not given)	NLRP3 yeast inh 64, tim10-1 inh 45, TIM10 inh 66, tim23-1 inh 85 | NALP3 confirm inactive | Casp1-ASC yeast 67 | NALP3 yeast rt inactive | tim10-1 conf 61 | TIM10 conf 82 | tim23-1 conf 91
CCOC(=O)N=Nc1c2ccccc2c2nc3no[nH]c3nc12	NLRP3 yeast inh 86, tim10-1 inh 76, PfHsp90 set2 108, TIM10 inh 86, tim23-1 inh 55 | NALP3 confirm 92 | Casp1-ASC yeast 72 | NALP3 yeast rt 62 | tim10-1 conf 81 | TIM10 conf 96 | tim23-1 conf 81
Cc1ccc(-c2nc(COC(=O)C3=NN(c4ccccc4)C(=O)CC3)cs2)cc1	none
O=C(/C=C/c1ccnc2ccccc12)c1cccs1	NLRP3 yeast inh 53, tim10-1 inh 71, PfHsp90 set2 85, TIM10 inh 79, tim23-1 inh 67 | NALP3 confirm 73 | tim10-1 conf 72 | TIM10 conf 83 | tim23-1 conf inactive
Cc1c(CCC(=O)NCCCCCC(=O)O)c(=O)oc2cc3occ(-c4ccccc4)c3cc12	none
O=C(CSc1ccccn1)N1CCN(c2ccccc2)CC1	none (no result: PfHsp90 set2)
C/C(=N\N(C)C)C1=C(O)c2ccccc2C1=O	none
O=C(Nc1scc(-c2ccc(Br)cc2)c1C(=O)O)c1ccccc1F	NLRP3 yeast inh 82.2, tim10-1 inh 74.4, TIM10 inh 74.2, tim23-1 inh 87.6 | NALP3 confirm 90.9 | tim10-1 conf 82.2 | TIM10 conf 91.0 | tim23-1 conf 89.0
Oc1c(Cl)cc(Cl)cc1CNc1ccccn1	NLRP3 yeast inh 51.7, tim23-1 inh 52.0 | NALP3 confirm 67.2 | Casp1-ASC yeast inactive | NALP3 yeast rt inactive | tim23-1 conf 49.3
NC(=O)c1ncn([C@@H]2O[C@H](CNC(=O)[C@H](N)CSCc3ccccc3)[C@@H](O)[C@H]2O)n1	none (no result: NLRP3 yeast inh, tim10-1 inh, TIM10 inh, tim23-1 inh)
CC1(C)COC(/C=C/c2cccc([N+](=O)[O-])c2)=N1	NLRP3 yeast inh 55, tim10-1 inh 60, TIM10 inh 47, tim23-1 inh 59 | NALP3 confirm 62 | Casp1-ASC yeast 74 | NALP3 yeast rt 57 | tim10-1 conf 43 | TIM10 conf 46 | tim23-1 conf 40
O=C(O)c1ccc(COc2ccccc2C=C2C(=O)c3ccccc3C2=O)cc1	none | tim10-1 conf inactive
O=C(N/N=C/C(Br)=C/c1ccccc1)c1cccs1	NLRP3 yeast inh 50, TIM10 inh 41, tim23-1 inh 61 | NALP3 confirm 63 | TIM10 conf inactive | tim23-1 conf 76
Cc1cnc(CNC(=O)C2CCC(=O)N(CCc3ccc(Cl)cc3)C2)cn1 (stereo not given)	none
Cc1cc(NC(=O)c2cccs2)ncc1NC(=O)C(C)(C)C	none

High-throughput results as filed in PubChem BioAssay.
